Laboratory results: PubChem BioAssay (NCATS)
Records with an inconclusive call do not appear. Activity calls are given as the source filed them. Unless noted, calls come from the whole dose curve; as a rule, active = well fitted curve in the direction sought with a large enough effect; inconclusive = small, poorly fitted or top-dose-only effect, or another doubt; inactive = no such curve, though single readings can be large; an effect the other way counts as inactive or inconclusive.

Experiments:
[1] = AP1 Signaling Pathway (AID 357; active = well fitted curve in either direction with a large enough effect, not every such curve was filed as active;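 note: ME-180 reporter cells stimulated with EGF at its EC50 level; % is set by controls: 0 for no effect and ±100 for the full control effect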); conditions: ME-180 AP-1-bla reporter, EGF-induced, beta-lactamase ratio, 5 h; at 7.69 µM (top of the series) unless noted
In short: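 Titration-series screen for positive or negative modulators of EC50 EGF-induced signaling in ME-180 cells carrying an AP-1-driven beta-lactamase reporter. After 5 hours at 37 degrees Celsius, CCF4 460nm/530nm emission ratio gave %Activity; AC50 values derived.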

[2] = target: Cytochrome P450 1A2 (Homo sapiens) (UniProt P05177); assay: p450-cyp1a2 (AID 410; calls by dose curve;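 note: -100% = full effect of reference inhibitor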); conditions: recombinant CYP1A2, luciferin-ME demethylation, luminescence; series mostly up to 11.4 µM
Chain of Cytochrome P450 1A2 (Homo sapiens) (P05177 whole entry, looked up): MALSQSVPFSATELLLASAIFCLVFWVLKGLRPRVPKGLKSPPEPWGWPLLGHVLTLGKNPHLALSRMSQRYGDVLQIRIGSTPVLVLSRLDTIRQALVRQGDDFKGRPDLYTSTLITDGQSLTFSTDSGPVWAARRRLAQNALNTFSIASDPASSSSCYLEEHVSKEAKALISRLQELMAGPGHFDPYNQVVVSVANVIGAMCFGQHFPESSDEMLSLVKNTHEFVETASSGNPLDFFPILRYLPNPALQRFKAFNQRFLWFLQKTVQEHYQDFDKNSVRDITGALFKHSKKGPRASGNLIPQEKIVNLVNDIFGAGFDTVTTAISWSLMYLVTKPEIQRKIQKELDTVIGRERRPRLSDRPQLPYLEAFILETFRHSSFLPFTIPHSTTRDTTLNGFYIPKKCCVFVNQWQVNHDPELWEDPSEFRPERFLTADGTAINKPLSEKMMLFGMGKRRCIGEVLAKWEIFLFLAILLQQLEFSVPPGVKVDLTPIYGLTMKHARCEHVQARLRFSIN
In short: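 20nM CYP1A2, 100uM Luciferin-ME (=Km), 100mM KPO4; cpd 10 min RT; +NADPH regen, 60 min RT; stop/detect 20 min; luminescence. Normalized to furafylline 57 uM = full inhibition.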

[3] = NFAT Signaling Pathway (AID 444; active = well fitted curve in either direction with a large enough effect, not every such curve was filed as active;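 note: carbachol stimulus at about its EC50 of 1 µM final; % is set by controls: 0 for no effect and ±100 for the full control effect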); conditions: Jurkat NFAT-bla M1, carbachol, beta-lactamase ratio, 5 h; at 7.69 µM (top of the series) unless noted
In short: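 Jurkat cells carrying an NFAT-driven β-lactamase reporter and co-transfected muscarinic M1 receptor were treated with compound plus carbachol (1 uM final, an EC50 level) for 5 h at 37 °C. CCF4 loading followed for 1 h at RT; 460/530 nm ratio gave %activity.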

[4] = Stat Signaling Pathway (AID 446; active = well fitted curve in either direction with a large enough effect, not every such curve was filed as active;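 note: ME-180 cervical cancer cells given 40 pM IL-6 alongside compound; SIE-controlled beta-lactamase reporter measured as 460/530 nm FRET emission ratio; % is set by controls: 0 for no effect and ±100 for the full control effect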); conditions: ME-180 (cervical carcinoma) SIE beta-lactamase reporter, IL-6 stimulated, 5 h; at 7.69 µM (top of the series) unless noted
In short: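 Normalization used AC90 stimulation (300 pM IL-6) and AC90 inhibition (125 nM pan-JAK inhibitor at 40 pM IL-6). The underlying signal is SIE-driven beta-lactamase in ME-180 cells after 5 h IL-6 exposure with compound.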

[5] = target: Glucocorticoid receptor (Homo sapiens) (UniProt P04150); assay: GR-GFP Redistribution (AID 450;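 active = compounds whose dose series gives a full or clear partial fitted curve of increased nuclear translocation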; note: potency is the fitted concentration of half-maximal effect); conditions: U2OS GR-GFP nuclear translocation, laser cytometry, 2 h
Chain of Glucocorticoid receptor (Homo sapiens) (P04150 whole entry, looked up, the tested form may be a part): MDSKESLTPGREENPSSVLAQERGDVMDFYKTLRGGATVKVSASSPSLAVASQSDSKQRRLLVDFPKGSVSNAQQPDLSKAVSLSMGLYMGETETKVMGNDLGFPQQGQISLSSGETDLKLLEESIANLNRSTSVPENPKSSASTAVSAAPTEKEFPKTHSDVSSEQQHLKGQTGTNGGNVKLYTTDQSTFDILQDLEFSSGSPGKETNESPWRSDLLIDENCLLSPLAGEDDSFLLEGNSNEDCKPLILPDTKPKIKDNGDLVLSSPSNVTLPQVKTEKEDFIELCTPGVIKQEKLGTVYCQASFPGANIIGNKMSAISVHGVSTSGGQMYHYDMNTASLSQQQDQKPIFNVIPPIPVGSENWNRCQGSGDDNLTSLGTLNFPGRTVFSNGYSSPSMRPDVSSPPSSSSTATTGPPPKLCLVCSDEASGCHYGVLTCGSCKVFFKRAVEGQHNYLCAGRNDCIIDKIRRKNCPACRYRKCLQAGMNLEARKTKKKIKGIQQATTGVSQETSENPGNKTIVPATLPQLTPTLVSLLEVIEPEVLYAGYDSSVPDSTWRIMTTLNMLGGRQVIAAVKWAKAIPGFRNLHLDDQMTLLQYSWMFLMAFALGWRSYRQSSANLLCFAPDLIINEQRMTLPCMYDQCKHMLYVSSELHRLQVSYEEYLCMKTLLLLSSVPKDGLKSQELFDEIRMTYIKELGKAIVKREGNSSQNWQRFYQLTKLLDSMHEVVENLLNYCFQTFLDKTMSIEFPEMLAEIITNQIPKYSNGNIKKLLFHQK

[6] = target: Mitogen-activated protein kinase 10 (Mus musculus) (UniProt Q61831); assay: JNK3 AlphaScreen Assay (AID 530; active = well fitted curve in either direction with a large enough effect, not every such curve was filed as active;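 note: kinase came from lysate of stimulated human HepG2 cells; signal reports phosphorylation of biotinylated GST-cJun 1-79 at Ser73 with 10 µM ATP; % is set by controls: 0 for no effect and ±100 for the full control effect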); conditions: JNK3 lysate, c-Jun phosphorylation; series mostly up to 57.1 µM
In short: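 Biotinylated GST-cJun(1-79) served as substrate for JNK3 in HepG2 lysates stimulated with IL-1beta and TNF-alpha. ATP was 10 uM final, pH 7.6. Ser73 phosphorylation was quantified by AlphaScreen (680 nm excitation).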

[7] = target: 3',5'-cyclic-AMP phosphodiesterase 4B (Homo sapiens) (UniProt Q07343); assay: qHTS Assay for Inhibitors of PDE-IV (AID 607; active = well fitted activation curve with a large enough effect in the main read-out, with a control signal flat, not every such curve was filed as active; note: % of control where 0% means no effect); conditions: HEK293 ACTOne CNG channel cells, membrane potential fluorescence; series mostly up to 22.9 µM
Chain of 3',5'-cyclic-AMP phosphodiesterase 4B (Homo sapiens) (Q07343 whole entry, looked up): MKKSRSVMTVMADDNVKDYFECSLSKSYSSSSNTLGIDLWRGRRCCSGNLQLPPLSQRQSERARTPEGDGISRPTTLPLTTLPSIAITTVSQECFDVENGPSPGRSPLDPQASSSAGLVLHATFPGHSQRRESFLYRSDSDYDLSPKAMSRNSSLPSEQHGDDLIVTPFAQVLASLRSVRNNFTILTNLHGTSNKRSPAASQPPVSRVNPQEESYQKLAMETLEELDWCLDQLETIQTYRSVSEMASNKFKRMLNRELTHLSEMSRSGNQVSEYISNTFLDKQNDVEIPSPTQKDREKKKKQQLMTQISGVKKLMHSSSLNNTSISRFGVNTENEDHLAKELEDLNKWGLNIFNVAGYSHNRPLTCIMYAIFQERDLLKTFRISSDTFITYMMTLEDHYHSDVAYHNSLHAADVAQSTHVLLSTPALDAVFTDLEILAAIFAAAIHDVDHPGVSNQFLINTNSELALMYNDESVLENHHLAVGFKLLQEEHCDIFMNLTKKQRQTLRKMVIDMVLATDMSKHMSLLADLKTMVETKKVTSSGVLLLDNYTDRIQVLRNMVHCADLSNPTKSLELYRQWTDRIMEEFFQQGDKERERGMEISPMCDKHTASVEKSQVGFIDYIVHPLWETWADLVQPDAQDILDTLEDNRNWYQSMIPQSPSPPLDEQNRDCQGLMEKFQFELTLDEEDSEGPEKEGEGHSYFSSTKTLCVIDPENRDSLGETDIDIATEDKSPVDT
In short: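 HEK293 ACTOne cells with CNG channel (1000/well), endogenous PDE4; membrane potential dye, compounds up to 22.9 uM final. Fluorescence Ex 535/Em 590; RO 20-1724 (100 uM final) as reference.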

[8] = target: Guanine nucleotide-binding protein G(i) subunit alpha-1 (Homo sapiens) (UniProt P63096); assay: qHTS Assay for Inhibitors of RGS12 GoLoco Motif Activity (Green Fluorophore) (AID 879); conditions: Galphai1/FITC-RGS12 GoLoco peptide, fluorescence polarization; series mostly up to 57.1 µM;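 note: 0% = labeled peptide with Gαi1 and full inhibition = labeled peptide alone without protein; negative values mean loss of peptide binding seen as reduced polarization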
Chain of Guanine nucleotide-binding protein G(i) subunit alpha-1 (Homo sapiens) (P63096 whole entry, looked up): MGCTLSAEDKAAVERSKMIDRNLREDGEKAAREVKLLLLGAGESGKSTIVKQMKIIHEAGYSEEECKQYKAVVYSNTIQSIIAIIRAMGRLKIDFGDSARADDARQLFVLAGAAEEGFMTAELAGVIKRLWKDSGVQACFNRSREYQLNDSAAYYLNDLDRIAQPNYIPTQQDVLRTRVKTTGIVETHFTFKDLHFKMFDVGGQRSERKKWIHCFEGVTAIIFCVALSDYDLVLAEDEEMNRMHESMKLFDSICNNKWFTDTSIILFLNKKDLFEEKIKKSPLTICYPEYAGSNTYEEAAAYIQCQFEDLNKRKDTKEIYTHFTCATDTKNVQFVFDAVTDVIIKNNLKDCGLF
In short: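 A drop in FITC polarization marked displacement of the FITC-tagged RGS12 GoLoco peptide (10 nM) from Gαi1 (50 nM). Compounds were incubated 10 min at room temperature in Tris pH 7.5 buffer containing 150 mM NaCl, 0.1 mM GDP and 0.05% NP40; unlabeled peptide titration served as control.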

[9] = target: Cytochrome P450 3A4 (Homo sapiens) (UniProt P08684); assay: qHTS Assay for Activators of Cytochrome P450 3A4 (AID 885); conditions: recombinant CYP3A4, Luciferin-PPXE luminescence, 60 min; series mostly up to 57.1 µM; note: nearly all actives have a fitted effect of over 65% in size
In short: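 Human CYP3A4 dealkylates Luciferin-PPXE to luciferin, which luciferase detection converts to light. Substrate was at its KM (25uM), buffer 200mM KPO4, reaction 60 min at RT.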

[10] = target: Cytochrome P450 2D6 (Homo sapiens) (UniProt P10635); assay: qHTS Assay for Inhibitors and Substrates of Cytochrome P450 2D6 (AID 891); conditions: recombinant CYP2D6, luciferin-ME EGE luminescence; series mostly up to 11.4 µM; note: potency is the fitted concentration of half-maximal effect; nearly all actives have a fitted effect of over 60% in size
Chain of Cytochrome P450 2D6 (Homo sapiens) (P10635 whole entry, looked up): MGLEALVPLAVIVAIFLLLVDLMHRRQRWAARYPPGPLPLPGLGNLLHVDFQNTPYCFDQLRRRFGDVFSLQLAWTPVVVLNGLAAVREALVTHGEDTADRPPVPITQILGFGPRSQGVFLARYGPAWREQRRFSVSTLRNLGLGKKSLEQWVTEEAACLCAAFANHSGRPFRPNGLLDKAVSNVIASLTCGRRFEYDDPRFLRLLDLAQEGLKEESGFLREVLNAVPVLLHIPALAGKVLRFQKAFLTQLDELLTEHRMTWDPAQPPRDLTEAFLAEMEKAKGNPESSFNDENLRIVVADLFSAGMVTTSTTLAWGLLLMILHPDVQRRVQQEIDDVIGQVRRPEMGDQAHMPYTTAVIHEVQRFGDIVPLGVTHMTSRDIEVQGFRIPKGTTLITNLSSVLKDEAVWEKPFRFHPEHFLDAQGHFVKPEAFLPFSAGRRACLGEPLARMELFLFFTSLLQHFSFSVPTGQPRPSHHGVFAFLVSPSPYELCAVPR
In short: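 Luminescent read-out of luciferin formed by 5 nM human CYP2D6 demethylating 30 uM Luciferin-ME EGE (Km level) over 60 min at room temperature after NADPH regeneration addition. Data normalized to full inhibition by 1.43 uM quinidine.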

[11] = qHTS Assay for Identification of Small Molecule Antagonists for NFkB Signaling Pathway (AID 895; active = well fitted inhibition curve with a large enough effect in the signal ratio, with a control signal flat, not every such curve was filed as active; the % refers to the signal ratio; note: % is set by controls: 0 for no effect and ±100 for the full control effect); conditions: NFkB beta-lactamase reporter cells, FRET ratio 460/530; series mostly up to 38.3 µM
In short: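 NFkB-bla ME-180 cervical carcinoma cells with beta-lactamase reporter under NFkB response element; compounds added, then TNF alpha at 10 pM final (EC50), 5 h at 37 C. LiveBLAzer substrate 2 h, room temperature; emission 460/530 nm at 405 nm excitation.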

[12] = qHTS Assay for Identification of Small Molecule Agonists for Thrombopoietin (TPO) Signaling Pathway (AID 917); conditions: TPO signaling pathway reporter cells, agonist qHTS; series mostly up to 38.5 µM; note: % is set by controls: 0 for no effect and ±100 for the full control effect
In short: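 Luciferase reporter (Glycoprotein IIb promoter) in IL-3-deprived Ba/F3 cells carrying human TPO receptor; compounds co-added with 26 pM TPO, incubated 24 h, 37 C. Steadylite luminescence measured after 10 min.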

[13] = target: Muscarinic acetylcholine receptor M1 (Rattus norvegicus) (UniProt P08482); assay: qHTS Assay for Antagonists of Acetylcholine Muscarinic M1 Receptor: Measurement of IP-One Response (AID 944); conditions: CHO-M1 cells, IP-One HTRF, antagonist mode; series mostly up to 46.1 µM; note: nearly all actives have a fitted effect of over 75% in size
Chain of Muscarinic acetylcholine receptor M1 (Rattus norvegicus) (P08482 whole entry, looked up): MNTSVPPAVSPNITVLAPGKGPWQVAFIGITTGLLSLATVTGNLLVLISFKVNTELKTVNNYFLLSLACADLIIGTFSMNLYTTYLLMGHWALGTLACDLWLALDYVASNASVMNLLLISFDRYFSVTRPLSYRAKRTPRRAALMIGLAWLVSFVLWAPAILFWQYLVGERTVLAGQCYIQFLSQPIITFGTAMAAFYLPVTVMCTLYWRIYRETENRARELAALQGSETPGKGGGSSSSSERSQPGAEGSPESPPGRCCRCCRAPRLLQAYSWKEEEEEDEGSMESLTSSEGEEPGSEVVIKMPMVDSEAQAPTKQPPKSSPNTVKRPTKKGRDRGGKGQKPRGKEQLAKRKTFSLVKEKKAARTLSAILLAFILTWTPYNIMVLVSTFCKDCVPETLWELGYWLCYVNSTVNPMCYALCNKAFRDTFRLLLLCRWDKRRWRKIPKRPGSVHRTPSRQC
In short: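 Read-out: HTRF competition between d2-IP1 and Eu-cryptate anti-IP1 antibody, emission 620 and 665 nm. Stimulus was carbachol, EC80 (200 nM), for 30 min in M1-CHO cells (rat receptor), after 10 min compound pre-treatment.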

[14] = target: Pyruvate kinase (Leishmania mexicana) (UniProt Q27686); assay: qHTS Validation Assay for Inhibitors of Leishmania Mexicana Pyruvate Kinase (AID 945);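 note: 0% = DMSO only neutral control wells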; conditions: purified L. mexicana pyruvate kinase, enzyme activity, E451W mutant enzyme; series mostly up to 57.5 µM
Chain of Pyruvate kinase (Leishmania mexicana) (Q27686 2-499 E452W): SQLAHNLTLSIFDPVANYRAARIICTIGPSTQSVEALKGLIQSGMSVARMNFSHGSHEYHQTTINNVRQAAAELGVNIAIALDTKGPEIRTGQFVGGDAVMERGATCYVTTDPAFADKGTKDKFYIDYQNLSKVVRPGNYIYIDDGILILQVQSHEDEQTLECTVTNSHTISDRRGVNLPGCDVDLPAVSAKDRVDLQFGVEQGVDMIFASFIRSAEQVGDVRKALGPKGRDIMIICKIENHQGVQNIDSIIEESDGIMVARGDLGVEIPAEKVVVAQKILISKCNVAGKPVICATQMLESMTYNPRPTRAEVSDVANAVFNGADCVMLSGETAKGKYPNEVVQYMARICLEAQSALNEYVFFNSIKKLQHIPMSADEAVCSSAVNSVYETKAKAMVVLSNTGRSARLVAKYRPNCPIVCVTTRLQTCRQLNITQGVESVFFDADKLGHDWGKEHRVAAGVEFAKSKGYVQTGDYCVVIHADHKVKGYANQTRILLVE
In short: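 Substrate mix (0.5 mM PEP, 0.1 mM ADP, 7 mM MgCl2, 50 mM KCl, pH 7.2 imidazole) received compound by pin tool, then 0.2 nM LmPYK E451W. After 1 h at room temperature, PKLight was added and luminescence measured.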

[15] = target: Pyruvate kinase PKM (Homo sapiens) (UniProt P14618); assay: qHTS Assay for Activators of Human Muscle Pyruvate Kinase (AID 954; active = well fitted curve in the direction sought with a large enough effect, not every such curve was filed as active;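 note: 0% = uninhibited enzyme and -100% = no enzyme or full thiadiazolimine inhibition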); conditions: purified human muscle pyruvate kinase, luciferase-coupled luminescence, 1 h; series mostly up to 57.5 µM
Chain of Pyruvate kinase PKM (Homo sapiens) (P14618 whole entry, looked up): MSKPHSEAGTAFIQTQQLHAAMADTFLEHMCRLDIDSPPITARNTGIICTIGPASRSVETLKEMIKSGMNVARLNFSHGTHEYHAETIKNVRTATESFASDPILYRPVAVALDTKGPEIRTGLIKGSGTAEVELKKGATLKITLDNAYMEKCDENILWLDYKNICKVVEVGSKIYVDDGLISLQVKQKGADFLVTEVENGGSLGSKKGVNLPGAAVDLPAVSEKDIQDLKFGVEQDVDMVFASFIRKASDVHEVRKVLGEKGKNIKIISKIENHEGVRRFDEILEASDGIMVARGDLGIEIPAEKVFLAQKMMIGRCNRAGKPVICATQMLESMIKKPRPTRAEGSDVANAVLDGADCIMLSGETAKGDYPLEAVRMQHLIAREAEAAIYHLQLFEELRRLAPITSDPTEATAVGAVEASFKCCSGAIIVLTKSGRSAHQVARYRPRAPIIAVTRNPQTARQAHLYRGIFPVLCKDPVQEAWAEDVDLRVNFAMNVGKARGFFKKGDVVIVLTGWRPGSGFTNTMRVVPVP
In short: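 Compound pinned into substrate mix (0.5 mM PEP, 0.1 mM ADP), then 0.1 nM PKM2 added; 1 h, RT. Stop/detection luciferase reagent added, luminescence read. Normalized to no-inhibition and no-enzyme or reference-inhibitor controls.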

[16] = target: Alpha-galactosidase A (Homo sapiens) (UniProt P06280); assay: Counterscreen for Glucocerebrosidase Inhibitors: qHTS Assay for Human alpha-Galactosidase at pH 4.5 (AID 992); conditions: purified enzyme, fluorogenic substrate; series mostly up to 76.9 µM; note: 0% is about no effect
Chain of Alpha-galactosidase A (Homo sapiens) (P06280 whole entry, looked up): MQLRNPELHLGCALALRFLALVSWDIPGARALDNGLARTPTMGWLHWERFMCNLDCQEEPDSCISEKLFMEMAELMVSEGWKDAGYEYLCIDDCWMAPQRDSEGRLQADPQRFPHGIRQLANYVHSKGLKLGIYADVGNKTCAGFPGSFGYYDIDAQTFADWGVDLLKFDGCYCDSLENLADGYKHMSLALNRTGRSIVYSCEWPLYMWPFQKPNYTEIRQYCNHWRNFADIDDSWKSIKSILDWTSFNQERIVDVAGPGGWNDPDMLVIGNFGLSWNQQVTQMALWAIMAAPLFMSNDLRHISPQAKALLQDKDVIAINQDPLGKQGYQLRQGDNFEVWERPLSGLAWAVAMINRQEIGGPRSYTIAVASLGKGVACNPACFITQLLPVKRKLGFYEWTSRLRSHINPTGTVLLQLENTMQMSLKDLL
In short: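 Steps: enzyme (2 nM final), then compound across 0.7 nM to 77 uM, then 80 uM fluorogenic galactopyranoside substrate; incubate 20 min at room temperature; quench at pH 10; measure fluorescence at 365/440 nm.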

[17] = target: alpha-glucosidase (Oryza sativa, rice) (UniProt Q653V4); assay: Counterscreen for Glucocerebrosidase Inhibitors: qHTS Assay for Rice alpha-Glucosidase at pH 5.0 (AID 997); conditions: rice alpha-glucosidase enzyme activity; series mostly up to 76.9 µM;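 note: 0% = full activity with enzyme and -100% = basal without enzyme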
In short: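 Endpoint fluorogenic assay at pH 5.0: compounds (0.7 nM to 77 uM) titrated against 4 nM rice enzyme and 400 uM 4-MU-alpha-glucoside for 20 min at room temperature; NaOH/glycine stop, read ex 365/em 440 nm, Hill-fitted AC50.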

[18] = target: Glucocorticoid receptor (Homo sapiens) (UniProt P04150); assay: GR-EFC Redistribution (AID 451; calls by dose curve; note: potency is the fitted concentration of half-maximal effect); conditions: CHO-K1 GR-EFC translocation, beta-gal luminescence, 2 h
In short: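 CHO-K1 cells stably expressing nuclear-localized β-gal enzyme acceptor and GR fused C-terminally to the enzyme donor fragment; ligand-driven nuclear translocation restores β-gal by complementation. Compounds titrated up to 46 uM final, 2 h at 37 °C; luminescence read.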

[19] = target: Muscarinic acetylcholine receptor M1 (Rattus norvegicus) (UniProt P08482); assay: qHTS Assay for Antagonists of Acetylcholine Muscarinic M1 Receptor: Kinetic Measurement of Intracellular Calcium Response (AID 943); conditions: M1-expressing cells, kinetic intracellular calcium fluorescence; series mostly up to 35.3 µM;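 note: Fluo-4 calcium signal as peak divided by basal fluorescence over 4 min; nearly all actives have a fitted effect of over 75% in size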
In short: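 Read-out: peak over basal Fluo-4 fluorescence, kinetic at 1 Hz for 4 min after EC80 carbachol (100 nM final). Rat M1-CHO cells, dye loaded 1 h at 37C, compound added 10 min before agonist.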

COc1ccc2c3c1O[C@@H]1C(=O)CC[C@@]4(O)[C@@H](C2)N(CC2CC2)CC[C@]314
active: Potency [10] 5.01 µM
inactive: activity change, negative = inhibition [1] -5.48% [at 38 µM] | Potency [2] | activity change, negative = inhibition [3] -9.4% [at 38 µM] | activity, negative = inhibition [4] 4.82% [at 38 µM] | Potency [5] > 46 µM | Potency [6] | outcome [7] | outcome [8] | Potency [9] | Potency [11] | outcome [12] | Potency [13] | outcome [14] | outcome [15] | outcome [16] | outcome [17]

N[C@H](Cn1ccc(=O)[nH]c1=O)C(=O)O
active: Potency [10] 3.98 µM
inactive: activity change, negative = inhibition [1] -6.11% [at 38 µM] | Potency [2] | activity change, negative = inhibition [3] -2.89% [at 38 µM] | activity, negative = inhibition [4] 4.92% [at 38 µM] | Potency [5] > 46 µM | Potency [18] > 46 µM | outcome [7] | outcome [8] | Potency [11] | outcome [12] | Potency [19] | outcome [14] | outcome [15] | outcome [16] | outcome [17]
